# HPGD block: HPGD (human) dehydrogenase inhibition; P15428; purified HPGD, NADH fluorescence kinetic, PGE2 substrate; AID 894; 150,000 tested, 4.3% active; Potency, µM, for inactives: at the top dose activity change, negative = inhibition, hits mostly inhibitors; also: potency is read from the fitted curve at half-maximal effect
#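 NADH formation kinetics: reaction with 30 uM PGE2 and 1 mM NAD+ (final), 20 nM enzyme, Tris-HCl pH 8 with Tween 20, after 15 min compound preincubation at room temperature. Fluorescence change, last versus first of five reads.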
# PNC assembly inh: inhibitors of perinucleolar compartment assembly. PC3M PTB-GFP, PNC prevalence imaging, 16 h; hits give low values. activity change (PNC), negative = inhibition, % at 10 µM. 140,000 tested, 3.1% active. AID 2417;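 active = readout at or below -70, meaning at least 70% loss of cells showing the perinucleolar compartment, a nuclear body marking cancer cells; inconclusive = readout between -30 and a set limit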;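 also: plate controls were DMSO wells for no effect and camptothecin positive control wells for full effect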
#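 PC3M cells stably expressing PTB-GFP, 750–1000 cells/well, treated 16 h at 37 °C with compound (23 nl of library stock), in duplicate. After paraformaldehyde fixation and Hoechst stain, imaged at 20x; PNC prevalence scored by image analysis.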
# ALDH1A1 block: inhibitors of human aldehyde dehydrogenase 1A1; Potency, µM (titrated, usually from 75.3 µM), without a hit: at the top dose activity, negative = inhibition, hits mostly inhibitors; Purified ALDH1A1, NADH fluorescence, propionaldehyde substrate; AID 1030; 220,000 tested, 7.3% active;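 also: potency is read from the fitted curve at half-maximal effect; plate controls were no enzyme wells and a reference inhibitor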
# Target sequence (P00352 whole entry, looked up): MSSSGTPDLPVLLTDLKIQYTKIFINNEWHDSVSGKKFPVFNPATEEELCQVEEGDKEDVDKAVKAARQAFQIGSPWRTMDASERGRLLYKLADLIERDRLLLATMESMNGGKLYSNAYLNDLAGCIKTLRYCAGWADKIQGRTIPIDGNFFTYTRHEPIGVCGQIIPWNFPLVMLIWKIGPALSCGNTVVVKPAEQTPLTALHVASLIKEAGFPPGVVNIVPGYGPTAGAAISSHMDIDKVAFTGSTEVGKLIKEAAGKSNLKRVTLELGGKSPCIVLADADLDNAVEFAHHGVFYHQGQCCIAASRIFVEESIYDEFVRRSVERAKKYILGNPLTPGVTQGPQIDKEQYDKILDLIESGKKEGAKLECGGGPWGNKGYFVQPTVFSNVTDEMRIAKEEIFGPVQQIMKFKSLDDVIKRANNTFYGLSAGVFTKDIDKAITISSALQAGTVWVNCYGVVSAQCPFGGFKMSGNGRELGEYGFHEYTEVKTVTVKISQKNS
# * = called active by the depositor; u = inconclusive; x = no result shown; [ ] = dose if it differs, or a comment. Rows were chosen to be rich in hits. Some 11% of all compounds tested hit in one or more screens of this group. Unless noted, calls follow the shape of the dose curve; as a rule, active = well fitted inhibition curve with a large enough effect (not every such curve was filed as active); inconclusive = small, poorly fitted or top-dose-only effect, or another doubt; inactive = no such curve, though single readings can be large or run the other way. Unless noted, % is scaled to controls: 0 for no effect and ±100 for the full control effect.
SMILES,HPGD block,PNC assembly inh,ALDH1A1 block
COc1ccc(/C=N/n2c(SC)nnc2-c2ccccc2)cc1C,-13%,2,1%
O=C(CCc1nc2ccccc2[nH]1)NC1CCCCC1,-12%,58,-4%
COCCOC(=O)c1c(NC(=O)CN2c3ccccc3CC2C)sc(C(N)=O)c1C (centres undefined),x,x,-7%
CCOC(=O)C(C)(C)C(=O)C(C)(C)C(O)c1ccccn1 (centres undefined),-6%,u,-4%
NCCC(=O)O,0%,x,-7%
NS(=O)(=O)c1ccc(NC(=O)COC(=O)CCNC(=O)NC23CC4CC(CC(C4)C2)C3)cc1,-1%,32,-7%
CCOC(=O)c1ccc(NC(=O)Cn2nnc(-c3ccc(F)cc3)n2)cc1,0%,19,1%
NS(=O)(=O)c1ccc(NC(=O)CSc2nnc(-c3cnccn3)n2-c2ccccc2)cc1,-11%,-16,6%
Cc1nc2scc(-c3cccs3)c2c(=O)[nH]1,22µM*,u,11µM*
Cc1cc2nc(NC3=NCN(Cc4ccc5c(c4)OCO5)CN3)nc(C)c2cc1C,-4%,u,4%
COc1cccc(-c2nnc(SCC(=O)OC(C)C)n2Cc2ccco2)c1,x,24,u
O=c1cc(N2CCCCC2)c(-c2ccccc2)nn1Cc1cccc(Cl)c1,-19%,-22,22µM*
Cc1cc2oc(=O)cc(CN3CCN(Cc4ccc5c(c4)OCO5)CC3)c2cc1C,-19%,44,-20%
Cc1nn(C)cc1/C=N/NC(=S)Nc1ccccc1,28µM*,0,25µM*
CCC(=O)NC(=S)Nc1ccc(NC(=O)c2ccc(Br)o2)cc1,x,x,-7%
Cc1ccc([N+](=O)[O-])cc1-c1ccc(/C=C(\C#N)c2[nH]nc(N)c2C#N)o1,2.2µM*,43,-7%
Cc1ccc(-c2nc3ccccn3c2NC(=O)c2ccco2)cc1,2%,-20,u
CCNC(=S)NS(=O)(=O)c1ccc(C)cc1,x,-85*,u
O=c1[nH]c(SCc2cccc([N+](=O)[O-])c2)nc2nc[nH]c12,-4%,x,3%[13.5 µM]
C/C(=N\NC(=O)c1cnccn1)c1ccc([N+](=O)[O-])cc1,x,x,-3%
COc1ccc(CNC(=O)C2CCCN2S(=O)(=O)c2ccc(F)cc2)cc1 (centres undefined),x,x,-7%
CCOC(=O)C1CCN(S(=O)(=O)c2ccc(OC)c(Cl)c2)CC1,x,x,-7%
Cc1ccc(O)c(C(=O)CC(=O)c2ccccc2Cl)c1,x,x,-4%
CCNc1oc(-c2ccc(OC)cc2)nc1S(=O)(=O)c1ccc(Br)cc1,-19%,-2,u
Cc1ccc(OCc2nnc(SCC(=O)c3ccccc3)n2Cc2ccco2)cc1,-23%,17,u
SMILES,HPGD block,PNC assembly inh,ALDH1A1 block
CCOC(=O)c1cc(-c2ccc(N3CCOCC3)cc2)nn1-c1ccccc1,-9%,u,0%
Clc1cc(Cl)c2nc(N3CCCCC3)sc2c1,22µM*,3,22µM*
Cc1ccc(NC(=S)Nn2cnnc2)cc1,x,x,3.5µM*
CN(C)C(CNC(=O)CN1C(=O)NC2(CCc3ccccc32)C1=O)c1ccco1 (centres undefined),-10%,u,-4%
O=C(NCCN1CCOCC1)c1ccc2c(c1)N(Cc1c(F)cccc1Cl)C(=O)c1ccccc1S2,x,x,-5%
CC(C)N(C(=O)CN1C(=O)NC2(CCCCCC2)C1=O)C(C)C,-7%,-18,-4%
S=c1[nH]nc(-c2ccccn2)n1/N=C/c1ccc(Cl)cc1,x,x,0%
COC(=O)C1(Cc2ccccc2)C=C2C(=C(c3ccccc3)C(=O)C2C)CN1 (centres undefined),10µM*,x,25µM*
O=C(CNC(=O)c1cnccn1)Nc1ccc(F)c(F)c1F,-11%,7,19%
CCCCC[C@H](O)/C=C/[C@H]1[C@H](O)CC(O)[C@@H]1C/C=C\CCCC(=O)O (some centres undefined),x,x,6%
COc1ccc2c(c1OC)C(=O)N1c3ccccc3N=C(c3ccc([N+](=O)[O-])cc3)CC21 (centres undefined),35µM*,41,10µM*
COc1ccccc1/C=C(\NC(=O)c1ccc(OC)c(OC)c1)C(=O)Nc1cc([N+](=O)[O-])ccc1C,-8%,36,-3%
O=C1c2oc3ccc(Cl)cc3c(=O)c2C(c2cccnc2)N1Cc1ccco1 (centres undefined),-2%,-19,u
COc1ccc(S(=O)(=O)Nc2cc(C)c(O)c(S(=O)(=O)c3ccccc3)c2)cc1,-2%,-102*,u
CCOc1ccc(C(=O)CN2CCN(S(=O)(=O)c3ccc(F)cc3)CC2)cc1,-1%,30,20µM*

# Compound activity: PubChem, National Center for Advancing Translational Sciences (NCATS)
